# Laboratory results as given in PubChem BioAssay (NCI).
# This is part of a sample that, as a whole, favours compounds with a hit. Of some 83,000 tested, about 20% had one in any assay.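 For each line, cells grew in 96-well plates with the test compound present at a single concentration for 48 hours.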 Unmarked numbers belong to inactive results. Calls of active or inactive are those of the source. How the source made its calls: active means growth percent below 10; inactive means the rest.
# Columns and labels:
# Experiment in all cases: NCI-60 one-dose screen, 48 h (100 = growth as untreated, 0 = no growth, -100 = all killed)
# Settings in all cases: 10 µM unless noted
# SK-MEL-2 melanoma = tested on: SK-MEL-2 melanoma
# EKVX NSCLC = tested on: EKVX NSCLC
# SN12C renal = tested on: SN12C renal
# UO-31 renal = tested on: UO-31 renal
# ACHN renal = tested on: ACHN renal
# CAKI-1 renal = tested on: CAKI-1 renal
# A498 renal = tested on: A498 renal
# CCRF-CEM leukemia = tested on: CCRF-CEM leukemia
# RPMI-8226 leukemia = tested on: RPMI-8226 leukemia
# OVCAR-8 ovarian = tested on: OVCAR-8 ovarian
# OVCAR-5 ovarian = tested on: OVCAR-5 ovarian
# OVCAR-4 ovarian = tested on: OVCAR-4 ovarian
# SK-OV-3 ovarian = tested on: SK-OV-3 ovarian
# IGROV1 ovarian = tested on: IGROV1 ovarian
# OVCAR-3 ovarian = tested on: OVCAR-3 ovarian
# HS 578T breast = tested on: HS 578T breast
# NCI/ADR-RES ovarian = tested on: NCI/ADR-RES ovarian
# MOLT-4 leukemia = tested on: MOLT-4 leukemia
# SR leukemia = tested on: SR leukemia
Compound,growth (SK-MEL-2 melanoma),growth (EKVX NSCLC),growth (SN12C renal),growth (UO-31 renal),growth (ACHN renal),growth (CAKI-1 renal),growth (A498 renal),growth (CCRF-CEM leukemia),growth (RPMI-8226 leukemia),growth (OVCAR-8 ovarian),growth (OVCAR-5 ovarian),growth (OVCAR-4 ovarian),growth (SK-OV-3 ovarian),growth (IGROV1 ovarian),growth (OVCAR-3 ovarian),growth (HS 578T breast),growth (NCI/ADR-RES ovarian),growth (MOLT-4 leukemia),growth (SR leukemia)
C#Cc1cccc(NC(=O)c2cccc(NC(=O)CCl)c2)c1,30.8% [8.25 µM],86.1% [8.25 µM],-65.9% [8.25 µM] (active),-98.9% [8.25 µM] (active),-96.8% [8.25 µM] (active),0.818% [8.25 µM] (active),46.6% [8.25 µM],8.26% [8.25 µM] (active),-3.03% [8.25 µM] (active),-28.3% [8.25 µM] (active),8.37% [8.25 µM] (active),-38.1% [8.25 µM] (active),56.4% [8.25 µM],-53.5% [8.25 µM] (active),-71.3% [8.25 µM] (active),31.8% [8.25 µM],-11.5% [8.25 µM] (active),,
Cc1cc2nc3c4cc(C=O)ccc4n(CCN(C)C)c3nc2cc1C,11.7%,25.4%,20.5%,-28.6% (active),-15% (active),3.46% (active),,21.7%,-22.6% (active),17.6%,22.5%,23.8%,26.8%,,22.7%,51.6%,18.5%,9.19% (active),3.27% (active)
CCC(=O)Oc1ccc(/C(=C(\C)c2ccccc2)c2ccc(OCCN3CCCCC3)cc2)cc1,92.1%,87.1%,79.7%,64.3%,102%,87.8%,,84.9%,62.9%,81.6%,90.9%,80.6%,75.5%,93.8%,84.3%,72.9%,74.8%,60.8%,20.3%
C=C1C(=O)O[C@H]2[C@H]1CC/C(CNC(=O)C(C)c1ccc(CC(C)C)cc1)=C\CC[C@@]1(C)O[C@@H]21 (some centres undefined),32.9%,0% (active),-0.803% (active),-99.7% (active),-95.9% (active),-7.71% (active),,-1.13% (active),-21% (active),-32.5% (active),57.3%,29.3%,88.1%,-36% (active),-87.9% (active),25.4%,55.3%,0.34% (active),8.13% (active)
CN1CCN(c2ccc(NC3=C(Cl)C(=O)c4ncccc4C3=O)cc2C(F)(F)F)CC1,89%,110%,93.9%,-80.4% (active),-56.2% (active),-95.6% (active),,-1.56% (active),,30.4%,100%,-96.8% (active),84.9%,-37.6% (active),-82.9% (active),92.9%,81.9%,1.95% (active),9.03% (active)
COc1ccc(/C=C/c2nc(Nc3ccc(S(=O)(=O)Nc4cc(C)on4)cc3)c3ccccc3n2)cc1,75.8%,71.6%,82.3%,50.3%,54.2%,49.4%,1.73% (active),49%,67.9%,61.3%,71.1%,73.4%,77.4%,78%,83.7%,80.3%,75.7%,70.6%,45.4%
COc1cc2oc(-c3cccc(C(=O)Nc4ccc(Br)cc4)c3)cc(=O)c2c(OC)c1OC,71.2%,60%,50.9%,55.7%,72.5%,20.6%,,41.9%,,40.5%,61%,57.6%,69.4%,52.3%,76%,65.2%,45.7%,49.5%,18.4%
COc1cccc2c1c1nc3cc(C)c(C)cc3nc1n2CCN(C)C,11%,25.7%,16.9%,6.86% (active),-12.3% (active),9.75% (active),,27.6%,-8.21% (active),26.4%,28.7%,35%,39%,5.59% (active),32.6%,54.4%,25.1%,10.5%,3.48% (active)
C=C1C(=O)O[C@H]2[C@H]1CC/C(COC(=O)NCCc1c[nH]c3ccc(OC)cc13)=C\CC[C@@]1(C)O[C@@H]21,62.1%,19.8%,-34.4% (active),-99.3% (active),-59% (active),-66.2% (active),,-6.35% (active),-18.4% (active),20.4%,51.8%,-13.1% (active),118%,-5.2% (active),-74.3% (active),79.9%,83.5%,3.53% (active),11.6%
